Results filed as inconclusive are left out. Activity calls are given as the source filed them. The calls were made as follows: active = hit-call score of the fitted dose curve at least 0.9, where 1 is the maximum; inconclusive = response in the unintended direction; inactive = score below 0.9.
Biological target: human Vitamin D Receptor (VDR), VDR (gene 7421) (UniProt P11473)
Test: ATG_VDR_TRANS: Attagene TRANS-FACTORIAL HepG2 Assay for human Vitamin D Receptor (VDR) (AID 2283022)
Summary of the method: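 RT-PCR/capillary electrophoresis read-out of reporter mRNA induction in transiently transfected HepG2; 24 h dosing; chimeric NR-Gal4 (TRANS format); gain-of-signal fit against DMSO baseline.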

Chain of human Vitamin D Receptor (VDR), VDR (gene 7421) (P11473 whole entry, looked up): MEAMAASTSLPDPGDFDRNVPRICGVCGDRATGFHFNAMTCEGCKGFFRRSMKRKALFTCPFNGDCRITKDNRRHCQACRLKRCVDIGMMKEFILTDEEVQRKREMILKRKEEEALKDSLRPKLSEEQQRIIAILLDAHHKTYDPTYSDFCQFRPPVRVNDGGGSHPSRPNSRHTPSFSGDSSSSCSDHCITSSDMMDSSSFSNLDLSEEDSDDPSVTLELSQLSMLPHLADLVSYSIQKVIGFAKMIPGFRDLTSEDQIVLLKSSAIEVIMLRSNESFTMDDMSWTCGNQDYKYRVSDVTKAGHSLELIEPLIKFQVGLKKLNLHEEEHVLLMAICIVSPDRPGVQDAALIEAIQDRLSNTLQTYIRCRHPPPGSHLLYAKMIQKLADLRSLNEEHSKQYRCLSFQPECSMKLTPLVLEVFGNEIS

| SMILES | outcome |
| --- | --- |
| CC(=O)CCC=C(C)C | inactive |
| C=C(C)C(=O)OCCOC(=O)C(=C)C | inactive |
| Cc1cc(C)n(CO)n1 | inactive |
| CCCCCCCCCCCCc1ccc(O)cc1 | inactive |
| C=Cc1ccc(OC(C)=O)cc1 | inactive |
| O=C(Cl)c1ccc(C(=O)Cl)cc1 | inactive |
| OCCCc1ccccc1 | inactive |
| COc1nccnc1CC(C)C | inactive |
| N#Cc1ccc(C(c2ccc(C#N)cc2)n2cncn2)cc1 | inactive |
| CCN1CCCC1=O | inactive |
| CCC(C)c1ccccc1 (centres undefined) | inactive |
| c1ccc2cnccc2c1 | inactive |
| CCCCCCOc1ccc(N)cc1 | inactive |
| Cc1c(C(=O)c2c[nH]n(C)c2=O)ccc(S(C)(=O)=O)c1C1=NOCC1 | inactive |
| CC(C)=NNC(N)=S | inactive |
| CCCCCC[C@@H](O)C/C=C\CCCCCCCC(=O)OCC(O)CO (some centres undefined) | inactive |
| NNS(=O)(=O)c1ccc(Oc2ccc(S(=O)(=O)NN)cc2)cc1 | inactive |

| SMILES | outcome |
| --- | --- |
| NC(=O)Nc1ccccc1 | inactive |
| COC(=O)CC(C)CCC=C(C)C (centres undefined) | inactive |
| COc1cc(O)c(C(=O)c2ccccc2)cc1S(=O)(=O)O | inactive |
| Cc1cccc(C(C)(C)C)c1O | inactive |
| CCC[Si](OC)(OC)OC | inactive |
| C=C(C)C(=O)OCC(O)COc1ccc(C(C)(C)c2ccc(OCC(O)COC(=O)C(=C)C)cc2)cc1 (centres undefined) | inactive |
| C=CC(=O)O[C@H]1C[C@@H]2CC[C@@]1(C)C2(C)C | inactive |
| CC(=O)OCC=C(C)C | inactive |
| CC(C=O)c1ccccc1 (centres undefined) | inactive |
| CC(=O)/C=C/C1C(C)=CCCC1(C)C (centres undefined) | inactive |
| CC(C)OC(=O)c1ccccc1 | inactive |
| C=Cc1cccc(C)c1 | inactive |
| CC(C)(CO)C(O)C(=O)NCCCO (centres undefined) | inactive |
| C=CC(=O)OCCCCCCCCCC | inactive |
| CC(C)(C)N | inactive |
| CCCCC/C=C\C/C=C\CCCCCCCC(=O)O | inactive |
| CCCCCCCCCC[N+](C)(CCCCCCCCCC)CCC[Si](OC)(OC)OC | inactive |

From PubChem BioAssay (EPA / NIEHS)
